# In all, about 1,300 compounds went through this assay and about 150 (12%) were called active. Entries that show only a call come without a potency. Roughly 30% stayed inconclusive and do not appear here. This is one part of a sample in which actives are shown more often than they occur. Calls come from the whole dose curve; as a rule, active = well fitted cell-killing curve with a large enough effect; inconclusive = small, poorly fitted or top-dose-only effect, or effect the other way; inactive = flat fitted curve, though single readings scatter.
# Assay: qHTS of small molecules that selectively kill Giardia lamblia: Hit Validation in HepG2 cytotox;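 note: compound exposure lasted overnight at 37 deg C; nearly all actives have a fitted effect of over 55% in size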
# Conditions: cell viability; Potency: HepG2 cytotoxicity; series mostly up to 38.3 µM
# How it was run: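 Counterscreen cytotoxicity: ATPLite luminescence (15 min, room temperature) measured in HepG2 cells exposed overnight at 37 deg C to pin-transferred compound (23 nL) after overnight pre-incubation.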
# Potency is the fitted concentration of half-maximal effect.
row,Structure (SMILES),Potency
1,Cc1ccc(-c2[nH][nH]c(=O)c(=O)c2N=Nc2ccccc2)cc1,inactive
2,Clc1ccc2c(N/N=C/c3ccccc3Br)ccnc2c1,14.7 µM (active)
3,C[C@H]1CN=C(N(C)C)N1CCC1CCCC1,inactive
4,O=C(CNc1cccc([N+](=O)[O-])c1)N/N=C/c1ccc([N+](=O)[O-])o1,inactive
5,O=[N+]([O-])/C(Cl)=C(/NCCO)C(Cl)=C(Cl)Cl,inactive
6,Cc1ccc(C(=O)NC(=O)OCCn2c(C)cnc2[N+](=O)[O-])cc1,inactive
7,O=C1c2ccccc2C(=O)c2c1ccc1c(=O)n(C3CCCCC3)[nH]c21,inactive
8,CCCCC12CN3CC(C)(CN(C1)C3c1ccc([N+](=O)[O-])o1)C2=O (stereo not given),inactive
9,Cc1cnc([N+](=O)[O-])n1CCOC(=O)NC(=O)c1ccccc1Cl,inactive
10,O=C1c2ccc3c4c(ccc(c24)C(=O)N1CCCCO)C(=O)N(CCCCO)C3=O,4.14 µM (active)
11,N/C(=N/OC(=O)c1ccc(Cl)cc1)c1ncc([N+](=O)[O-])s1,inactive
12,Cn1nc(N)c2c(-c3ccc(Cl)cc3)c(C#N)c(N)nc21,inactive
13,COc1cc2c(cc1OC)CN(C(=O)c1ccc([N+](=O)[O-])o1)CC2,inactive
14,CC(C)CC(=O)Nc1ncc([N+](=O)[O-])s1,inactive
15,COc1cc(NC(=O)c2ccc([N+](=O)[O-])o2)ccc1NC(=O)c1cccs1,14.7 µM (active)
16,O=[N+]([O-])c1nn(-c2ccc3c(c2)OCCO3)n(O)c1=NC1CCN(Cc2ccccc2)CC1,inactive
17,O=[N+]([O-])c1cccc(-n2nnnc2CNCc2ccccc2)c1,inactive
18,COc1ccc(NC(=O)c2ccc([N+](=O)[O-])cc2[N+](=O)[O-])c(OC)c1,inactive
19,COc1ccc(-c2nc3c(=O)n(C)c(=O)nc-3n(C)n2)cc1,1.85 µM (active)
20,Cc1nn(-c2nc3ccccc3[nH]2)c(=O)c2ccccc12,2.07 µM (active)

row,Structure (SMILES),Potency
1,O=C(Nc1cccc(NC(=O)c2ccccc2Cl)c1)c1ccc([N+](=O)[O-])o1,2.61 µM (active)
2,O=c1c(-c2ccc(F)cc2)coc2cc(O)ccc12,inactive
3,Cc1ncc([N+](=O)[O-])n1CCOC(=O)c1cc(Cl)cc(Cl)c1N,inactive
4,NC(=O)c1oc2ccccc2c1NC(=O)c1ccc([N+](=O)[O-])o1,2.61 µM (active)
5,CCOC(=O)C1=C(C)N=c2s/c(=C/c3cccc([N+](=O)[O-])c3O)c(=O)n2C1c1cc(OC)c(OC)c(OC)c1 (stereo not given),inactive
6,Cc1cc(=S)nc(-c2ccccn2)[nH]1,inactive
7,Cc1ccc(C(=O)c2c3ccc([N+](=O)[O-])cc3[n+]([O-])n2CCCC(N)=O)cc1,inactive
8,CCN(CC)CCCC(C)Nc1cc(/C=C/c2ccccc2Cl)nc2cc(Cl)ccc12 (stereo not given),2.07 µM (active)
9,COc1cc2nc(N3CCCCC3)nc(NC3CCN(Cc4ccccc4)CC3)c2cc1OC,2.93 µM (active)
10,O=C(N/N=C/c1ccc([N+](=O)[O-])o1)C1CC1,inactive
11,CN(C)CCCN=c1cc(-c2ccccc2)oc2ccc(Cl)cc12,inactive
12,CCCn1c(C)cc(C(=O)COc2ccc(C)nc2[N+](=O)[O-])c1C,inactive
13,Cc1cnc([N+](=O)[O-])n1CCOC(=O)NC(=O)c1cccc(F)c1,inactive
14,COc1cc(SC)ccc1C(=O)Nc1nc2ccccc2[nH]1,2.07 µM (active)
15,CCCC(=O)N1CCN(c2ccc(NC(=O)c3ccc([N+](=O)[O-])o3)cc2)CC1,3.29 µM (active)
16,CN(Cc1ccccc1)C(=O)c1ccc([N+](=O)[O-])o1,inactive
17,O=C(/C=C/c1cccnc1)/C=C/c1cccnc1,3.69 µM (active)
18,O=C(NC1CCS(=O)(=O)C1)c1ccc(N2CCCCC2)c([N+](=O)[O-])c1 (stereo not given),inactive
19,Cc1ccc(S(=O)(=O)N2[C@@H](c3cccc(Cl)c3)C(C(=O)O)=CC[C@H]2c2cccc(Cl)c2)cc1,inactive
20,COc1ccc(NC(=O)c2ccco2)c(NC(=O)c2ccc([N+](=O)[O-])cc2)c1,inactive

row,Structure (SMILES),Potency
1,O=C(CC12CC3CC(CC(C3)C1)C2)N/N=C/c1ccc([N+](=O)[O-])o1,16.5 µM (active)
2,Cc1ccccc1NC(NC(=O)OCCn1c([N+](=O)[O-])cnc1C)C(Cl)(Cl)Cl (stereo not given),inactive
3,CC(NC(=O)C12CC3CC(CC(C3)C1)C2)C(=O)NN=Cc1ccc([N+](=O)[O-])o1 (stereo not given),inactive
4,CCc1cccc(N=c2c([N+](=O)[O-])nn(-c3ccc(Cl)cc3)n2O)c1,inactive
5,CCN(CC(=O)NCc1cccs1)C(=O)c1ccc([N+](=O)[O-])o1,inactive
6,CC(=O)N1CCc2c(sc(NC(=O)c3ccc([N+](=O)[O-])o3)c2C#N)C1,3.29 µM (active)
7,CNc1nnc(-c2ccc(N(C)C)cc2)s1,4.14 µM (active)
8,CN(C)c1ccc(/C=C(/NC(=O)c2ccccc2)C(=O)N/N=C/c2ccc([N+](=O)[O-])c(O)c2)cc1,inactive
9,c1ccc(-c2nc(-c3cnc4ccccc4n3)cs2)cc1,inactive
10,Cc1cc(C)c2nc(NC(=O)c3ccc([N+](=O)[O-])o3)sc2c1,inactive
11,O=C(Nc1ccc(Cl)cn1)c1ccccc1[N+](=O)[O-],inactive
12,Cc1cnc([N+](=O)[O-])n1CCOC(=O)NC(=O)c1ccc(C(F)(F)F)cc1,inactive
13,O=[N+]([O-])c1nn(-c2ccc3c(c2)OCCO3)n(O)c1=NCCC1=CCCCC1,inactive
14,O=C(O)C1CCN(c2ccccc2[N+](=O)[O-])CC1,inactive
15,OCCOCCNc1ncnc2c1c(-c1ccccc1)cn2-c1ccccc1,inactive
16,CCNc1ccc(N=Nc2c(C)n(C)n(-c3ccccc3)c2=O)cc1,inactive
17,NC(=O)c1c(NC(=O)CCCn2cnc([N+](=O)[O-])n2)sc2c1CCCC2,inactive
18,O=C1NCCN1c1ncc([N+](=O)[O-])s1,inactive
19,CCOC(=O)C1=C(C)N=c2s/c(=C\c3ccc(O)c([N+](=O)[O-])c3)c(=O)n2C1c1ccccc1OC (stereo not given),inactive
20,COc1cc(/C=C2\SC(=O)N(c3ccc(Cl)cc3)C2=O)cc([N+](=O)[O-])c1O,inactive

# Source: PubChem BioAssay AID588382 (National Center for Advancing Translational Sciences (NCATS), 2011)
